The entries come from a sample that favours hits as a whole.
PRC2 inh = blocks human EZH2/PRC2 H3K27 methylation; Q15910; DELFIA TRF, 1 h; inhibition, % at 12.5 µM; hit rate 0.35% among 57,000;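 active = mean inhibition of replicates at least 50% and every single replicate also reaching 50%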;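 note: dimethyl H3K27 on biotinylated H3 21-44 peptide detected by antibody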
A number is an active result; - = inactive.

SMILES | PRC2 inh
COc1cc2c(cc1OC)-c1c(OC)c(OC)c(N)c3c1[C@H](C2)N(C)CC3 | -
CC(C)=CCCN1CCC(NC(=O)[C@](O)(c2ccccc2)C2CCCC2)CC1 | -
CC(CCc1ccc(O)cc1)O[C@@H]1O[C@H](CO[C@H]2OC[C@](O)(CO)[C@H]2O)[C@@H](O)[C@H](O)[C@H]1O (some centres not stated) | 94
C=CC1CN2CCC1CC2C(OC(=O)c1ccco1)c1ccnc2ccccc12 (configuration not stated) | -
Fc1ccc(Sc2c(F)c(F)nc(N3CCNCC3)c2F)cc1 | -
CN1Cc2c(ccc3c2OCO3)[C@@H]2[C@H]1c1cc3c(cc1C[C@@H]2O)OCO3 | -
N#CC(O[C@@H]1O[C@H](CO)[C@@H](O)[C@H](O)[C@H]1O)c1ccccc1 (some centres not stated) | 97
COC(=O)C1=CO[C@H](C)[C@@H]2CN3CCC4(C(=O)Nc5ccccc54)C3C[C@H]12 (some centres not stated) | -
CCCCC/C=C\C/C=C\C/C=C\C/C=C\CCCC(=O)NCC(=O)O | -
CCCCC/C=C\C/C=C\C/C=C\C/C=C\CCCC(=O)NCCO | -
O=c1ccc2cc(OC3O[C@H](CO)[C@@H](O)[C@H](O)[C@H]3O)c(O)cc2o1 (some centres not stated) | -
COc1cc2cc(c1Cl)N(C)C(=O)CC(OC(=O)C(C)C)C1(C)OC1C(C)C1CC(O)(NC(=O)O1)C(OC)/C=C/C=C(/C)C2 (configuration not stated) | -
O=C(CCl)c1cc(Br)c(Br)s1 | -
Cc1ccnc(NC(c2ccccc2[N+](=O)[O-])c2ccc3ccc(C)nc3c2O)c1 (configuration not stated) | -
CCCCC/C=C/C/C=C/C/C=C/C/C=C/CCCC(=O)NCCCC(=O)O | 81
